# Screening data (PubChem BioAssay)
# Only some compounds are listed: those with a hit (about 6.1% of all), similar ones and a draw of the others.
# DRD3 antagonist: qHTS of D3 Dopamine Receptor Antagonist: qHTS | 2.5% of 360,000 active | D3R cells, DiscoveRx beta-arrestin luminescence, antagonist mode; active compounds read low | max response, negative = inhibition, % | D(3) dopamine receptor (Homo sapiens), P35462; in the data active means max response below about -50%; inconclusive means no clear call, values can overlap the other calls
# Target sequence (P35462 whole entry, looked up): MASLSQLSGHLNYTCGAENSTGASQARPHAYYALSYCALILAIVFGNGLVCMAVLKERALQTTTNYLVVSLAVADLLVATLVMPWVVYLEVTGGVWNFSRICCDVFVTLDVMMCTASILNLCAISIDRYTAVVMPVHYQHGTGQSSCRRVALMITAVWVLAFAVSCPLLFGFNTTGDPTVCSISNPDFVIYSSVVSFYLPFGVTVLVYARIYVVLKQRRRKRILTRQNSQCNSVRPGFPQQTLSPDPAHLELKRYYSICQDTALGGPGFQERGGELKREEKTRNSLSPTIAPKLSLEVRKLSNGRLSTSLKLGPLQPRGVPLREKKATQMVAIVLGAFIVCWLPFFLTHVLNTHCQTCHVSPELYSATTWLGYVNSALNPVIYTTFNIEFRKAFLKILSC
#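 Cells plated overnight at 1500 cells/well, then exposed to library compounds with dopamine controls for 90 minutes at 37 degrees C. DiscoveRx reagent added for 30–60 minutes at room temperature; luminescence read, quantitative HTS format.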
# D1 antagonist: Antagonist of Human D 1 Dopamine Receptor: qHTS; HEK293 TREx D1 cells, calcium flux, dopamine EC80; active compounds read low; activity change, negative = inhibition, % at 10 µM; 3.2% of 360,000 active; in the data active means activity change below about -30%
#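 After overnight tetracycline induction at 30 C, force-coupled D1 HEK293 cells took up a no-wash calcium dye at room temperature. Compounds were added and monitored 180 s, and the response to EC80 dopamine was then recorded.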
# D3 ag: qHTS of D3 Dopamine Receptor Agonist: qHTS | D3R DiscoveRx beta-arrestin cells, luminescence, 90 min | D(3) dopamine receptor (Homo sapiens), P35462 | AID 652048, 2013 | 0.58% of 410,000 active | max activation, %; in the data active means max activation above about 30%
#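 Agonist mode: compounds and dopamine controls were applied to plated cells for 90 min at 37 degrees C after an overnight attachment at 1500 cells/well. Luminescent read-out followed 30 - 60 minutes at room temperature with DiscoveRx detection reagent.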
# D1 ag: Allosteric Agonists of the Human D1 Dopamine Receptor: qHTS; activation, % at 2 µM; AID 504660, 2011; HEK293 T-REx D1 cells, calcium flux, agonist mode; D(1A) dopamine receptor (Homo sapiens), P21728; 1% of 360,000 active; in the data active means activation above about 30%
#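 Tetracycline-induced HEK293 TREx D1 cells, force-coupled to calcium signalling, were dye-loaded with a no-wash calcium kit. Compound was pin-added after a 10 s baseline. Fluorescence was read kinetically at 1 cycle/s for 180 s, with calcium rises flagged as agonism.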
# D1 potentiator: Potentiators of Human D1 Dopamine Receptor: qHTS; HEK293 TREx D1 cells, calcium flux, dopamine EC20 potentiation; potentiation, % at 10 µM; 0.036% of 360,000 active; AID 504651, 2011; in the data active means potentiation above about 30%
# Numbers stand for hits; . = inactive; ? = inconclusive; / = no result given; ! = not confirmed by another sample.
SMILES,DRD3 antagonist,D1 antagonist,D3 ag,D1 ag,D1 potentiator
COc1ccc(N=N/C(=C\O)C(=O)c2cccs2)cc1,.,.,.,.,.
Cc1nc2ccc(NC(=O)c3ccc4ccccc4n3)cc2s1,.,.,.,.,.
CCC1CN(C(=O)N2CCC(C(=O)NCCc3ccc(Cl)cc3)CC2)c2ccccc2O1 (configuration not stated),/,.,.,.,.
Cc1cc(=O)n2nc(N3CCCC(C(=O)NCCCN4CCc5ccccc5C4)C3)sc2n1 (configuration not stated),-86.3,-32.1,.,.,.
O=C(Nc1nnc(N2CCCCCC2)s1)Nc1ccccc1C(F)(F)F,/,.,.,.,.
CCn1c(C(=O)NCc2ccccc2C)cc2oc3ccccc3c21,/,.,49,.,.
COc1ccc(NC(=O)Cn2c(=O)cc(C)c3c(C)nn(C)c32)cc1,/,.,.,.,.
CCOc1ccccc1NC(=O)N1CCN(S(=O)(=O)c2ccc3c(ccn3C)c2)CC1,/,.,.,.,.
Cc1ccc(S(=O)(=O)Cn2nnnc2C(C(C)C)N2CCN(C(=O)c3ccco3)CC2)cc1 (configuration not stated),-56.3,/,.,/,/
COc1ccc(-c2nc(CS(=O)(=O)CC(=O)NCCCN3CCN(C)CC3)c(C)o2)cc1,.,-38,.,.,.
CC1CCN(S(=O)(=O)c2ccc3c(ccc(=O)n3CC(=O)NCc3ccccc3)c2)CC1,/,.,.,.,.
COc1ccccc1C1Nc2ccccc2NC2=C1C(=O)CC(C)(C)C2 (configuration not stated),.,.,.,.,.
CC1CN(c2ccc([N+](=O)[O-])nc2)CC(C)O1 (configuration not stated),.,-35,.,.,.
COc1ccc(CNC(=O)Cn2c(-c3ccccc3)cc(C(C)=O)c2C)cc1OC,/,.,.,.,.
Cc1cc(C)c(S(=O)(=O)c2ccc(Cl)cc2)c(=O)[nH]1,.,.,.,.,.
O=C1c2ccccc2-c2onc3ccc(NCCCn4ccnc4)c1c23,?,.,.,208.3,.
O=C(CCc1ccccc1)NCCC1=CCCCC1,.,-33,.,.,.
CC(C)(C)c1ccc(S(=O)(=O)N2CCC(Oc3ccc(-n4cnnn4)cc3)CC2)cc1,/,.,.,.,.
O=C(c1cccc(C(F)(F)F)c1)C1CCCN(Cc2cccn2-c2ncccn2)C1 (configuration not stated),-54,.,.,.,.
COc1ccc(CN2CCN(C(=O)c3cccs3)CC2)cc1,-58,.,.,.,.
O=C(CCN1CCN(c2ccccc2)CC1)Nc1ccc(Cl)cc1,-62,.,.,.,.
CC(C)Oc1ccccc1NC(=O)CSc1nc2ccccc2c(=O)n1C,.,.,.,.,.
CCOC(=O)Cn1nc(Cc2ccccc2)c2ccccc2c1=O,.,.,.,.,.
O=C(c1cnn(-c2ccc(F)cc2)c1-n1cccc1)N1CCN(c2cccc(Cl)c2)CC1,/,.,.,.,.
O=C(NCc1ccc(Cl)cc1)C(=O)NCC(c1ccc2c(c1)OCO2)N1CCOCC1 (configuration not stated),/,.,.,.,.
SMILES,DRD3 antagonist,D1 antagonist,D3 ag,D1 ag,D1 potentiator
CCOc1ccc(N(CC)S(=O)(=O)N2CCCC(C(=O)Nc3ccc(OC)c(OC)c3)C2)cc1 (configuration not stated),/,.,.,.,.
Cc1ccc(NC(=O)COC(=O)Cn2c(C)csc2=O)cc1C,.,-35.0,.,.,.
CCOC(=O)N1CCC(Nc2c(NCCCN(CC)Cc3ccccc3)c(=O)c2=O)CC1,.,.,.,.,/
Fc1ccc(C(Nc2ccccc2Cl)c2nnc(-c3ccccc3Cl)o2)cc1 (configuration not stated),/,.,.,.,.
Fc1cccc(Nc2c3c(nc4ccccc24)CCC3)c1,.,-53.1,.,.,.
Cc1noc(C)c1S(=O)(=O)NC1CCN(Cc2ccccc2)CC1,.,-41,.,.,.
O=C(COc1cccc(C(F)(F)F)c1)Nc1ccc2[nH]ncc2c1,.,.,.,.,.
Cc1ccc(NS(=O)(=O)c2ccc3c(c2)oc(=O)n3C)cc1,.,.,.,.,.
CCCCn1c(=O)c2oc3ccccc3c2n(CC(=O)Nc2cccc(Cl)c2)c1=O,/,.,.,.,.
COC1(OC)N=C(N)C2(C#N)C(c3cccc(Oc4ccccc4)c3)C12C#N (configuration not stated),-50,.,.,.,.
CC(C)c1ccc(OCc2ccc(C(=O)N(C)C)o2)cc1,.,-32,.,.,.
O=C(COc1ccccc1)NCCS(=O)(=O)N1CCN(c2ccccc2)CC1,.,-35,.,.,.
CCc1nnc(NC(=O)CN2CCN(Cc3cccc(Cl)c3)CC2)s1,-52,.,.,.,.
COc1cc(CNCCc2c[nH]c3ccccc23)cc(Cl)c1OCC(N)=O,?,-30.7,.,.,.
CC(Nc1nc(-c2ccncc2)nc2ccccc12)c1ccccc1 (configuration not stated),.,.,.,.,.
O=C1CCCC2=C1C(c1ccc(O)c(O)c1)c1c(ccc3ncccc13)N2 (configuration not stated),.,.,.,.,.
COc1ccc(C(=O)C2CCCN(Cc3c(O)cccc3OC)C2)cc1OC (configuration not stated),.,.,.,.,.
CCOC(=O)N1CCC(Nc2c(NCCCN3CCN(C4CCCCC4)CC3)c(=O)c2=O)CC1,?,-43,.,.,.
Nc1ccn([C@@H]2O[C@H](C(=O)N(CCC3=CCCCC3)CC3CC3)[C@@H](O)[C@H]2O)c(=O)n1,.,/,40,/,/
O=C(CSc1nc2c([nH]c3ccccc32)c(=O)n1-c1ccccc1)N1CCc2ccccc21,/,.,.,.,.
O=C(NCc1ccccc1)c1cccc(S(=O)(=O)N2CCCCC2)c1,.,.,.,.,.
CCOC(=O)N1CCN(C(=O)c2ccc(Cn3c(=S)[nH]c4cc5c(cc4c3=O)OCO5)cc2)CC1,.,.,85,.,.
O=S(=O)(c1ccc2c(c1)OCCO2)N1CCN(S(=O)(=O)c2ccc(F)cc2F)CC1,/,.,/,.,.
CC(=O)Nc1c(O)nc(SCc2ccccc2C#N)[nH]c1=O,-51.0,.,.,.,.
CCCn1nc(-c2ccccc2)c2nc3ccccc3nc21,.,.,.,70,.
SMILES,DRD3 antagonist,D1 antagonist,D3 ag,D1 ag,D1 potentiator
CCN1C(=NCC(C)C)N[C@@H](c2ccccc2)[C@H](C(=O)OC)[C@H]1C,/,.,/,.,.
Cc1c(C(=O)Nc2ccc(F)c(C(F)(F)F)c2)sc2nc(-c3ccccc3)cn12,/,.,.,.,.
CCC(Sc1ccc2nnc(-c3ccc(F)cc3)n2n1)C(=O)OC (configuration not stated),-75,.,.,.,.
CCNCCNc1ccc(Cl)cc1[N+](=O)[O-],-75,/,.,/,/
O=C1CC(c2ccc(S(=O)(=O)NCc3ccncc3)cc2)CN1 (configuration not stated),.,-34,.,.,.
CCOC(=O)Cc1nnc(NC(=O)C(CC)Sc2nc(C)cc(C)n2)s1 (configuration not stated),.,-36,.,.,/
